Source: PubChem BioAssay (National Center for Advancing Translational Sciences (NCATS))
Compounds with a hit are over-represented: about 7.9% of the library has one in this group of screens.
HT1080 IDH1KD tx: kills HT-1080 cells with IDH1 knockdown; HT-1080 IDH1 knockdown viability, ATP luminescence, 48 h; Potency, µM (titrated, usually from 46.1 µM), inactives show at the highest dose activity, negative = toxicity, actives largely listed as cytotoxic; actives 2% (n = 360,000); AID 686971;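 also: 0% = DMSO wells and -100% = cell-free medium wells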
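IDH1KD HT-1080 cells, 750/well, RPMI + 5% FBS; compound pinned after 2 h settling; 48 h, 37 °C; CellTiter-Glo luminescence; % activity normalised to DMSO and no-cell wells; curves fitted, classed by r2 and efficacy.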
KB-3-1 tox: kills parental KB-3-1 adenocarcinoma cells; Potency, µM (series often up to 46.1 µM), hits mostly cytotoxic; AID 1347075; KB-3-1 viability, CellTiter-Glo ATP luminescence, 72 h; actives 1.4% (n = 400,000); also: % is scaled to controls: 0 for no effect and ±100 for the full control effect; nearly all actives have a fitted effect of over 60% in size
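Parental KB-3-1 adenocarcinoma cells in phenol-red-free DMEM with 10% FBS were pin-treated with compounds at several concentrations, incubated 72 h at 37 °C, and viability read by CellTiter-Glo luminescence; concentration-effect curves were fitted after normalization.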
HT1080NT lethal: kills 2HG-producing HT-1080-NT fibrosarcoma cells; AID 686970; actives 1.6% (n = 360,000); Potency, µM (highest dose often 46.1 µM), for inactives: at the top dose activity, negative = less viability, most hits filed as cytotoxic; HT-1080-NT fibrosarcoma viability, CellTiter-Glo ATP luminescence, 48 h;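 also: NT is the 2HG producing partner of a matched IDH1 knockdown line; 0% = DMSO-treated cells and -100% = media-only wells without cells; nearly all actives have a fitted effect of over 55% in size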
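Read-out is CellTiter-Glo luminescence after 10 minutes at room temperature, following 48 hours' compound treatment of HT-1080-NT cells (750 cells/well, RPMI, 5% FBS, 37 degrees C).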
KB-V1 MDR tox: KB-V1 MDR subline cytotoxicity | KB-V1 MDR cells viability, CellTiter-Glo, 72 h | Potency, µM (titrated, usually from 46.1 µM), hits mostly cytotoxic | actives 3.4% (n = 400,000) | AID 1347076; also: % is scaled to controls: 0 for no effect and ±100 for the full control effect; nearly all actives have a fitted effect of over 60% in size
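Cytotoxicity via CellTiter-Glo luminescence after 72 h compound exposure at 37 degrees C. Cells: drug-selected KB-V1 line, DMEM phenol-red free plus 10% FBS. Compounds tested at multiple concentrations; normalized data fitted to concentration-effect curves.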
MCF10A rereplic: DNA re-replication induction in MCF 10a cells. actives 2.9% (n = 350,000). Potency, µM (highest dose often 46.1 µM), without a hit: at the top dose activity, positive = re-replication, hits mostly activators. MCF 10A DNA re-replication, Hoechst nuclear intensity, 48 h; also: % of control where 0% means no effect; nearly all actives have a fitted effect of over 50% in size
SW480 rereplic: DNA re-replication induction in SW480 cells | SW480 DNA re-replication, Hoechst DNA content imaging, 48 h | actives 1.8% (n = 340,000) | AID 624297 | Potency, µM (top dose mostly 46.1 µM), for the others: at the highest dose re-replication activation, hits mostly activators; also: % of control where 0% means no effect; nearly all actives have a fitted effect of over 55% in size
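Readout is total intensity of Hoechst-stained nuclei, excited at 405 nm and collected at 500-530 nm. Compound treatment lasted 48 hr at 37 C in 5% CO2 before staining.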
Numbers without * were called inactive; i = inactive; ? = inconclusive; · = no result shown; [ ] = dose if it differs, or a comment. Calls follow the shape of the dose curve; as a rule, active = well fitted curve in the direction sought with a large enough effect; inconclusive = small, poorly fitted or top-dose-only effect, or another doubt; inactive = no such curve, though single readings can be large; an effect the other way counts as inactive or inconclusive. Potency is read from the fitted curve at half-maximal effect.

SMILES | HT1080 IDH1KD tx | KB-3-1 tox | HT1080NT lethal | KB-V1 MDR tox | MCF10A rereplic | SW480 rereplic
COc1ccc([N+](=O)[O-])cc1N(CC(O)CN1C(=O)NC(C)(C)C1=O)S(=O)(=O)c1ccc(C)cc1 (stereo not given) | 4% | i | -1% | i | · | ·
Cc1cc(C)c2nc(N(Cc3cccnc3)C(=O)c3ccc(S(=O)(=O)N(C)C)cc3)sc2c1 | · | i | · | i | · | ·
CCOc1cc(C(=O)Nc2ccc(-c3nc4ccccc4s3)cc2Cl)cc(OCC)c1OCC | · | i | · | i | · | ·
C[C@H]1CN(c2ccc(Br)cc2)C(=O)[C@@H]1CC(=O)Nc1ccccc1 | 2% | i | 8% | i | · | ·
N#Cc1c(-c2ccc(F)cc2)c(-c2ccc(F)cc2)nn(CCO)c1=O | 8.2µM* | 3.7µM* | 6.5µM* | 8.2µM* | 5.8µM* | 3.3µM*
Cc1cccc2cc(C(c3nnnn3CC3CCCO3)N3CCCc4ccccc43)c(=O)[nH]c12 (stereo not given) | -16% | i | -16% | 18µM* | 0% | 15%
O=C(Nc1cccc(NC(=O)c2ccc(-c3cccc(Br)c3)o2)c1)c1ccco1 | ? | i | -44% | 23µM* | 21% | ?
CCN1C(=O)c2cccc3c(NS(=O)(=O)c4ccc(NC(C)=O)cc4)ccc1c23 | -11% | ? | -18% | i | ? | 1%
Cc1c(C(=O)NCc2ccc(Cl)c(Cl)c2)sc(=O)n1Cc1cccc(F)c1 | ? | i | ? | ? | · | ·
COc1ccccc1/C=C/C(=O)OCC(=O)Nc1cc(C(F)(F)F)ccc1N1CCOCC1 | ? | ? | ? | ? | ? | 9.2µM*
Cc1ccc(C)c(NC(=O)CN2C(=O)CSc3nc(C)cc(C)c32)c1 | · | ? | · | i | · | ·
COc1cccc(NC(=O)c2ccco2)c1 | 0% | i | 7% | i | 2% | -1%
COc1ccc(/C=N/NC(=O)CCSc2nc3ccccc3s2)cc1OC | -4% | i | -3% | i | ? | ?
Nc1c(-c2ccccc2)cnn1-c1cccc(C(F)(F)F)c1 | 8% | i | 22% | i | 2% | -3%
Cc1cccc(C)c1N1CCN(C(c2ccnc3ccccc23)c2nnnn2-c2ccc3c(c2)OCCO3)CC1 (stereo not given) | ? | 21µM* | ? | 18µM* | · | ·
O=C(NC1CCCCC1)[C@@H]1CC=C[C@@H]2CCN(Cc3ccc(Cl)c(Cl)c3)C(=O)[C@@H]21 | · | i | · | i | · | ·
CN(C)c1ccc(NC(=O)Nc2ccc3c(c2)c(=O)n(C)n3-c2ccccc2)cc1 | ? | i | 16µM* | i | · | ·
CCCOc1ccc(C(=O)NNC(=S)NC(=O)CC)cc1 | 10µM* | 13µM* | ? | ? | 16µM* | ?
Cc1ccc(-c2nn(-c3cc(Cl)ccc3[N+](=O)[O-])c(=O)c3ccccc23)cc1C | -5% | i | -4% | i | 30% | ?
O=C(CN(Cc1ccccc1)C(=O)c1cc2c(s1)CCC2)NCc1cccs1 | -7% | ? | -1% | 2.9µM* | 14% | 17%
Cc1ccc(-n2c(C)cc(C(=O)COC(=O)c3c(C)noc3C)c2C)cc1 | -21% | 18µM* | -24% | 6.5µM* | 18% | 16%
O=C1C=C(N(CCO)Cc2ccccc2)c2ccccc2C1=O | 15µM* | ? | 8.2µM* | 18µM* | 6.5µM* | 15µM*
O=C1CSC2(C(=O)N(Cc3ccccc3F)c3ccccc32)N1c1ccc(F)cc1 (stereo not given) | · | ? | · | 16µM* | · | ·
O=C(Cn1c(=O)n(-c2cccc(Cl)c2)c(=O)c2sc3ccccc3c21)N1CCCC1 | · | i | · | i | · | ·
N#C/C(=C\c1ccc(Cl)cc1)c1nc(-c2cc3c(ccc4ccccc43)oc2=O)cs1 | · | i | · | ? | · | ·
SMILES | HT1080 IDH1KD tx | KB-3-1 tox | HT1080NT lethal | KB-V1 MDR tox | MCF10A rereplic | SW480 rereplic
NC(=O)c1ccsc1NC(=O)CSc1n[nH]c(N)n1 | -1% | i | -6% | i | 1% | -8%
CCOc1ccc(S(=O)(=O)Nc2cc(SCC(=O)O)c(O)c3ccccc23)cc1 | 23µM* | ? | 23µM* | ? | ? | 18%
C[C@@H](C(=O)O)c1ccc(-c2ccccc2)c(F)c1 | · | · | · | · | 2%[20.6 µM] | -9%[20.6 µM]
Cc1cc(NC(=O)c2c(F)cccc2Cl)n(-c2nc3ccccc3[nH]2)n1 | ? | i | ? | i | 10µM* | -5%[9.22 µM]
CC(C)(Oc1ccc(Cl)cc1)C(=O)N(Cc1ccccc1)c1ccccn1 | 5% | i | 5% | 15µM* | 8% | ?
c1cncc(-c2nnc(-c3cccnc3)nn2)c1 | ? | i | ? | ? | ? | ?
CCCn1nc(NC(=O)c2ccco2)c2cc3ccccc3nc21 | 2% | ? | -1% | ? | 16µM* | 18µM*
Cc1ccc(-c2nnc(SCc3ccccc3C#N)o2)cc1 | · | i | · | i | · | ·
O=C1c2ccccc2[C@@H]2Cc3csc[n+]3[C@H]12 | 0% | i | -2% | ? | · | ·
COC(=O)c1c(C)[nH]c(C(=O)C(C)OC(=O)C2CC2)c1C (stereo not given) | 0% | ? | 8% | 12µM* | 2% | 2%
CCC(c1nnnn1C(C)(C)C)N(Cc1ccco1)Cc1cc2cccc(C)c2[nH]c1=O (stereo not given) | -5% | i | 0% | 23µM* | 9% | 2%
CCOC(=O)c1ccc(Nc2ncnc3ccccc23)cc1 | -21% | i | -12% | i | 5% | 0%
COc1cc(OC)c(OC)cc1/C=C/c1nc2cc3ccccc3cc2c(=O)n1-c1ccc(F)cc1F | · | 12µM* | · | i | · | ·
NC(=O)C1CCN(C(=O)Cn2c(-c3cccs3)cc3ccccc32)CC1 | · | i | · | i | · | ·
Cc1ccc(CNC(C)c2ccccc2)s1 (stereo not given) | · | i | · | i | · | ·
CCCc1nc2ccccc2c(C(=O)OCC(=O)NC2CC2)c1CC | -3% | ? | -4% | ? | -2% | 4%
Cc1ccc(-n2nnnc2SCc2nnc(-c3ccccc3Br)o2)c(C)c1 | -6% | i | -26% | 10µM* | -2% | 2%
CCCn1c(=O)c2c(nc3n2CCCN3CCc2ccccc2)n(C)c1=O | -1% | i | 3% | ? | 11% | -1%
O=C1Nc2ccccc2N(C(=O)c2ccc3ccccc3c2)C1c1nc2ccccc2[nH]1 (stereo not given) | ? | ? | ? | 16µM* | · | ·
COc1cccc(CNCCSc2nnnn2C)c1OCc1ccc(Cl)cc1 | · | ? | · | i | · | ·
Cc1cc(C#Cc2c(-c3ccccc3)n(C)c3ccccc23)ccc1F | 5% | i | 3% | i | 8.2µM* | -11%
CN1C(=O)N(CC(=O)N2CCN(S(=O)(=O)c3ccc(Cl)s3)CC2)C(=O)C12CCCCC2 | -5% | i | 1% | 15µM* | 24% | 4%
